Data from PubChem BioAssay AID743279 (National Center for Advancing Translational Sciences (NCATS), 2014).
About 17,000 (4.7%) of roughly 360,000 compounds were called active. About 5% were inconclusive and are not listed. Rule as the data show it: active = activity change below about -50%; inconclusive = mostly about -30% to -49%; inactive = weaker than that. What follows is part of a selection rich in actives, with near analogues and random picks from the rest.

Assay: qHTS for Inhibitors of Inflammasome Signaling: IL-1-beta AlphaLISA Primary Screen
Conditions: THP-1 LPS/ATP IL-1B secretion, 16 h; at 57.5 µM, hits give low values
Procedure, shortened: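 Secreted IL-1B measured by AlphaLISA bead assay after 16 h compound exposure of THP-1 cells; compounds (final up to 57.5 uM) added 1 h before LPS (250 ng/mL) and ATP (1.25 mM) stimulation; lower signal means less secretion.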
% is scaled to controls: 0 for no effect and ±100 for the full control effect.

Activity change, inactive:
CCOc1ccc(S(=O)(=O)NCCC(=O)NCC(C)(C)N2CCOCC2)cc1 12.3%, O=[N+]([O-])c1ccc2c(c1)C(O)n1nc(-c3ccccc3)nc1S2 (stereo not drawn) -8.59%, CC(=O)Nc1ccc(C(=O)Nc2cc(S(=O)(=O)N3CCOCC3)ccc2N2CCOCC2)cc1 -12.6%, CCOC(=O)N/N=C/c1cccnc1 33.8%, Cc1ccc(C(=O)Nc2c(-c3ccccc3)[nH][nH]c2=O)cc1 0%, O=C(COc1ccc(Br)cc1F)NC1CCN(Cc2ccccc2)CC1 -25.9%, CCCCCCNS(=O)(=O)c1ccccc1Br 14%, O=C(NCc1ccccc1)C1CNCC(C(=O)NCc2ccccc2)C1 (stereo not drawn) -14.4%, CC(C)(C)c1ccc(S(=O)(=O)NC(=O)C2(C)CCN2C(=O)CC2CC2)cc1 (stereo not drawn) -3.72%, COc1ccc(-c2cc(C(=O)N(C)Cc3ccc(OC)c(OC)c3OC)c3ccccc3n2)cc1OC -13.9%, Cc1ccc(N2C(=O)SC(N(CC(=O)O)c3ccc(C)cc3)C2=O)cc1 (stereo not drawn) 18.1%, CC1(C(=O)NCc2ccc(F)c(F)c2)Cc2c(-c3ccc4c(c3)OCO4)ccnc2O1 (stereo not drawn) 46.6%, CCc1ccc2c(c1)NC(=O)C2(C)Cc1ccc(OC(F)(F)F)cc1 (stereo not drawn) -20.9%, CCN1CCN(C(=O)CSc2ccc(C)cc2)CC1 -5.59%, CN(C)C(=O)c1nc2ccc(Cl)cn2c1CNCc1cccc(OC(F)(F)F)c1 32.2%, COc1ccc(OC)c(NC(=O)c2cc(-c3cc(F)ccc3OCC3CCCO3)n[nH]2)c1 (stereo not drawn) 0%, COc1cc(OC)c(C(=O)NC2CC(C)(C)NC(C)(C)C2)cc1OC 0%, CCC(C)(C)n1nnnc1C(c1ccc(OC)c(OC)c1)N1CCN(C(=O)c2ccco2)CC1 (stereo not drawn) 1.37%, CSc1ncnc2c1ncn2CCCNCc1cccs1 19.3%, C=CCSc1nnc(NC(=O)c2ccc(NC(C)=O)cc2)s1 1.35%, Cc1c(NS(=O)(=O)c2ccc(NC3CCCC3)c([N+](=O)[O-])c2)c(=O)n(-c2ccccc2)n1C -9.94%, CCC1C=C(c2ccccc2)C=CN=C1N(CC)CC (stereo not drawn) -9.78%, O=C(Nc1cc(S(=O)(=O)N2CCCCC2)ccc1Cl)C1COc2ccccc2O1 (stereo not drawn) -6.17%, Cc1ccc(S(=O)(=O)N(C)C)cc1NC(=O)CN1c2cccc3cccc(c23)S1(=O)=O 12.6%, CSCCC(NC(=O)COc1ccccc1)C(=O)OCc1ccc(Cl)cc1 (stereo not drawn) 6.8%, Cn1c(CCNS(=O)(=O)c2ccc(F)cc2)nnc1SCc1cccnc1 22.3%, O=C(Nc1nnc([C@H]2C[C@H](O)[C@@H](CO)O2)s1)c1cccc(Cl)c1 25.3%, CCCNC(=O)c1cc(C2CCCCN2S(=O)(=O)c2cn(C)cn2)on1 (stereo not drawn) 1.68%, CCCCCCCCCCCCCCCC(=O)OC/C=C(C)/C=C/C=C(C)/C=C/C1=C(C)CCCC1(C)C -8.52%, CCOCCCNC(=O)C1(O)c2cc(Br)ccc2NC(=O)N1c1ccc(C)c(C)c1 (stereo not drawn) 29.6%, COc1c(O)cccc1-c1nnn(CCC(=O)OCC(=O)c2ccccc2)n1 14.4%, O=C(CC[C@H]1O[C@@H](n2ccc(=O)[nH]c2=O)[C@H](O)[C@@H]1O)N[C@H](Cc1ccccc1)C(=O)NCCCN1CCCC1=O 15.8%, COC(=O)C1(C(=O)OC)C/C=C\CN(S(=O)(=O)c2ccccc2[N+](=O)[O-])CCC1 18.1%, O=C(NCC1CCCCC1)c1cc(S(=O)(=O)N2CCCCC2)ccc1N1CCOCC1 -0.256%, Cc1ccc(CCN2CC(C(=O)O)CC2=O)cc1 (stereo not drawn) -6.28%, CCCCNS(=O)(=O)CCNCc1ccccc1OC 3.56%, COc1ccc(C(=O)COC(=O)COc2ccc(C)c(C)c2)cc1 6.77%, CCOC(=O)C1=C(O)/C(=C/c2cc(C)n(-c3ccccc3)c2C)N=C1C -9.27%, FC(F)(F)c1cccc(N/N=C/c2ccccc2)c1 -1.73%, CCCCCCCCN1C(=O)[C@H](CC(=O)NCC23CC4CC(CC(C4)C2)C3)C[C@@]2(C(=O)OC)CCCCC=C12 -29.6%, COc1ccc(/C=C(\C#N)C(=O)NCCCn2ccnc2)cc1 -1.26%, CCOC(=O)C1=CCC(c2ccc(F)cc2)N(S(=O)(=O)c2ccc(C)cc2)C1 (stereo not drawn) 30.7%, O=[N+]([O-])c1ccc(CN2CC(N3CC=CC3)CS2(=O)=O)cc1 (stereo not drawn) -24.5%, O=C(Nc1ccc(F)cc1)c1ccc(S(=O)(=O)NCc2cccnc2)cc1 -4.04%, CCOC(=O)[C@]12CCC=C1N(CCC1=CCCCC1)C(=O)[C@H](CC(=O)NCc1ccc(C)o1)C2 13.9%, COC(=O)c1ccc(C2C(Oc3ccccc3C)C(=O)N2CCc2ccc(OC)c(OC)c2)cc1 (stereo not drawn) -21.3%, COc1cccc(NC(=O)N(C)C[C@@H]2Oc3ncc(Br)cc3C(=O)N([C@@H](C)CO)C[C@H]2C)c1 2.84%, NC1=NC(=O)S/C1=C\c1ccc(O)cc1 -9.74%, C/C(=N/N1CCN(Cc2cccc3ccccc23)CC1)c1cccnc1 0%, COc1ccc(C(=O)NCCNc2ccc([N+](=O)[O-])cn2)cc1 40.6%, CC(C)(C)N1CC(c2nc3ccccc3n2Cc2ccc(F)cc2)CC1=O (stereo not drawn) -16.1%, O=C(C1CCN(CC2CCCCC2)CC1)N1CCCC1 -2.85%, CCOCCOC(=O)C1=C(C)NC(=O)NC1c1ccc2c(c1)OCO2 (stereo not drawn) -7.25%, Cc1cc(C)c2c(NC(=O)C3CC3)nn(C)c2n1 -2.02%, O=C(Nc1ccc(N2CCCCC2)cc1)c1cc(S(=O)(=O)N2CCOCC2)ccc1F -27.8%, COc1ccc(-c2nnc(SC(C)C(=O)NC3CC3)o2)cc1 (stereo not drawn) -5.66%, CC(=O)c1nc2ccccc2n1Cc1ccccc1 24.8%, Cc1cccc(N(C(=O)Cc2cccs2)C(C(=O)NC2CCCC2)c2ccsc2)c1 (stereo not drawn) 0%, CC(C)(C)OC(=O)CNC(=O)c1[nH]cnc1C(=O)N[C@@H](Cc1ccccc1)C(=O)OCc1ccccc1 52.8%, NC(=S)NN=C1CCCC(C(F)(F)F)C1 (stereo not drawn) 4.88%, C(=N\Nc1ccc2ccccc2n1)/c1ccc2c(c1)OCO2 -9.79%, O=C(Nc1nonc1-c1ccc(Cl)cc1)c1ccco1 26.6%, COc1ccc(S(=O)(=O)N2CCN(C)CC2)c(C)c1 -5.01%, CCCC(=O)N1CCC1(C)C(=O)NS(=O)(=O)c1ccc(Cl)cc1 (stereo not drawn) 26%, O=C(Nc1cccc(C(=O)O)c1)/C(=C\c1ccccc1)NC(=O)c1ccc(Br)o1 -24.2%, CC1(C(=O)Nc2ccc3c(c2)OCCO3)CN(S(C)(=O)=O)CC(=O)N1Cc1cccc(F)c1 (stereo not drawn) -9.42%, COc1cc(NS(=O)(=O)c2ccc3ccccc3c2)c2ncccc2c1 20.6%, COc1ccc(N/C=C(\C2OC(=O)c3ccccc32)[N+](=O)[O-])cc1 (stereo not drawn) -0.0924%, CC1CN(Cc2ccccc2)C(=S)NC1=O (stereo not drawn) 5.57%, COc1ccc(/C=C/C(=O)OCC(=O)Nc2cccc(Oc3ccccc3)c2)c(OC)c1 -2.25%, CSCCC(=O)N1CCCC(CNC(=O)c2ccccc2Cl)C1 (stereo not drawn) 27.1%, CC(C)(C)n1nnnc1C(c1ccc2ncccc2c1)N1CCSCC1 (stereo not drawn) -23.4%, COCOc1cccc(CN2CCC(C)(Oc3ccc(SC)cc3)C2)c1 (stereo not drawn) -9.11%, O=C(COC(=O)c1ccc(O)cc1O)NC(=O)c1ccccc1 13.5%, Cc1noc(C)c1S(=O)(=O)N(C)C[C@H]1OCCCC[C@@H](C)Oc2ccc(NC(=O)CCCN(C)C)cc2C(=O)N([C@H](C)CO)C[C@@H]1C 19.6%

Activity change, active:
C[C@@H]1CCCCO[C@H](CN(C)Cc2ccccc2)[C@@H](C)CN([C@H](C)CO)C(=O)c2cc(NS(=O)(=O)c3ccc(Cl)cc3)ccc2O1 -50.8%, CCNC(=O)CN(c1ccc(C)cc1)S(=O)(=O)c1ccc(SC)cc1 -55.3%, Cc1cc(Nc2ccc(N3CCOCC3)cc2)c2cccc(C)c2n1 -91.7%, CCOc1ccc2[nH]c(=O)c(CN(Cc3nnnn3Cc3ccccc3)CC3CCCO3)cc2c1 (stereo not drawn) -63.9%, CCCC(O)(CCC)C(=O)NN(C(=O)CCl)c1cccc(C)c1 -219%, NC(N)=Nc1nc(-c2ccccc2)c2cc(Cl)ccc2n1 -81.6%, O=C(Nc1ccc2ccccc2c1)Nc1ccc2snnc2c1 -98.9%, CSc1nc2ccc(NC(=O)c3c(F)cccc3F)cc2s1 -101%, CC(=O)/C(=N\Nc1ccc(Cl)cc1Cl)Sc1cccc2cccnc12 -103%, N#C/C(=C/c1ccc(-c2ccccc2[N+](=O)[O-])o1)C(=O)NCCN1CCCCC1 -54.1%, CCc1nc(C)cn1S(=O)(=O)c1cc([N+](=O)[O-])ccc1Cl -82.5%, OC(CNCCc1ccc(Cl)cc1Cl)COc1ccccc1 (stereo not drawn) -91.8%, O=C(C1=C[C@H](c2ccc(C(F)(F)F)cc2)C[C@H](OCc2ccc(CO)cc2)O1)N1CCN(Cc2ccccc2)CC1 -80.4%, O=C(CSc1nc(C2CC2)nc2ccccc12)Nc1ccc2c(c1)OCCO2 -71.5%, C=CC[n+]1c(-c2ccc(C)cc2)csc1NNC(=O)Nc1ccccc1 -79.2%, CCCc1nc2sc3c(c2c(=O)n1NC(=O)CCCl)CCCC3 -96.6%, Cc1onc(NC(=O)c2ccc([N+](=O)[O-])o2)c1Br -79.8%, COc1cc(/C=C2/C(=O)ON=C2C)ccc1OCc1ccccc1F -99.7%
